The list is not random: actives were taken first. Their share in the collection is about 3.5%.
mHTT-CaM PPI inh – mutant huntingtin-calmodulin interaction inhibitors – biochemical, AlphaScreen, primary screen; 190,000 compounds, 3.6% hits; AlphaScreen His-mHTT/GST-CaM binding, luminescence; AID 1671202, 2021; inhibition, % at 15 µM;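 also: 0% = both proteins with DMSO and 100% = one protein alone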
Pf apPOL inh – Pf-apPOL inhibitors, biochemical, fluorescence; Plasmodium falciparum apicoplast DNA polymerase (apPOL); Recombinant Pf-apPOL, molecular beacon fluorescence, 1.5 h; inhibition, % at 10 µM; 210,000 compounds, 0.25% hits
Starred values were filed as active, the others as inactive. Rule as the data show it: active = inhibition above about 50%; inactive = the rest.

O=C(Nc1nnc(C2CC(=O)N(c3ccc(Cl)cc3)C2)o1)c1cccc(F)c1 (stereo unspecified) was read as mHTT-CaM PPI inh 29 and Pf apPOL inh -4.
Screening COc1cccc(C2CC(c3cccc(Cl)c3)n3ncnc3N2)c1 (stereo unspecified) returned mHTT-CaM PPI inh 5 and Pf apPOL inh 1.
Screening O=C1C2=C(Nc3ccccc3SC2c2ccc([N+](=O)[O-])cc2)c2ccccc21 (stereo unspecified) returned mHTT-CaM PPI inh 66* and Pf apPOL inh -7.
Screening N/C(=N\OC(=O)C12CC3CC(CC(C3)C1)C2)c1ccc(Cl)cc1 returned mHTT-CaM PPI inh inactive and Pf apPOL inh -1.
Screening Cc1cc(C2CCCN2C(=O)Nc2ccc3c(c2)OCO3)no1 (stereo unspecified) returned mHTT-CaM PPI inh 1 and Pf apPOL inh -2.
Screening Cc1ccc(NC(=O)N2CCn3c(C)ccc3C2C(C)C)cc1C (stereo unspecified) returned mHTT-CaM PPI inh 6 and Pf apPOL inh -4.
For Cc1cc(=O)n(CC(=O)Nc2ccc(-c3ccc(N4CCCC4)nn3)cc2)cn1 the results were mHTT-CaM PPI inh -2 and Pf apPOL inh -5.
`CCC(C)(Nc1ccc(N(C)C)cc1)c1nnnn1-c1c(C)cccc1C` (stereo unspecified) gave mHTT-CaM PPI inh 55* and Pf apPOL inh 2.
For COc1ccc(Cl)cc1NC(=O)Nc1ccc2nc(C)cc(OC)c2c1 the results were mHTT-CaM PPI inh 97* and Pf apPOL inh 85*.
`N#CC1=C(S)NC(O)(c2ccccc2)C([n+]2ccc3ccccc3c2)C1c1ccncc1` (stereo unspecified) gave mHTT-CaM PPI inh 38 and Pf apPOL inh 0.
For Cc1cc2nn(-c3ccccc3)nc2cc1N the results were mHTT-CaM PPI inh 30 and Pf apPOL inh -2.
For O=C(O)c1ccc(S(=O)(=O)c2ccccc2)cc1 the results were mHTT-CaM PPI inh 4 and Pf apPOL inh -10.
Screening COc1cc(OC)cc(C(=O)N2CCc3c(nc4cc[nH]n4c3=O)C2)c1 returned mHTT-CaM PPI inh -5 and Pf apPOL inh -3.
Screening C[C@H]1[C@@H](c2ccccc2)Oc2c(Cl)cccc2S(=O)(=O)N1Cc1cccc(F)c1 returned mHTT-CaM PPI inh 18 and Pf apPOL inh -6.
Screening O=C(C=Cc1ccc2c(c1)OCCCO2)c1cc([N+](=O)[O-])ccc1O returned mHTT-CaM PPI inh 26 and Pf apPOL inh 0.
`COc1ccc(OC)c(NC(=O)C2CN(S(=O)(=O)C3CC3)CC23CCCCC3)c1` (stereo unspecified) gave mHTT-CaM PPI inh 15 and Pf apPOL inh -2.
Cc1cc2c(cn1)C(=Nc1ccccc1)c1cc([N+](=O)[O-])ccc1-2 was read as mHTT-CaM PPI inh 33 and Pf apPOL inh -4.
Cc1c2cc(O)c(=O)cc-2oc2cc(O)c(O)cc12 was read as mHTT-CaM PPI inh 100*.
For CCn1ncc(Br)c1C(=O)Nc1cccc(C(=O)O)c1 the results were mHTT-CaM PPI inh 0 and Pf apPOL inh -3.
For CCC(C(=O)N1CCC(c2nc(C(=O)N3CCCCC3)c(C)o2)CC1)c1ccccc1 (stereo unspecified) the results were mHTT-CaM PPI inh 20 and Pf apPOL inh -4.
O=C(Nc1ccc2c(c1)OCCO2)C1CC(=O)N(CCc2c[nH]c3ccc(Cl)cc23)C1 (stereo unspecified) was read as mHTT-CaM PPI inh 76* and Pf apPOL inh 2.
CSc1cccc(NC(=O)Cn2ccc3c(=O)[nH]ccc32)c1 was read as mHTT-CaM PPI inh 1 and Pf apPOL inh 19.
For CCOc1ccc(S(=O)(=O)N=C2C=CC(=O)C(Br)=C2)cc1 the results were mHTT-CaM PPI inh 73* and Pf apPOL inh -5.
Screening COCC(=O)Nc1ccc(Nc2ccccc2)cc1 returned mHTT-CaM PPI inh 47 and Pf apPOL inh -13.
Cc1ccc(C2CC(c3cccc(C)c3)=NN2C(=O)CN2CCOCC2)cc1 (stereo unspecified) was read as mHTT-CaM PPI inh 85* and Pf apPOL inh -6.
Screening Cc1nc(-c2ccccc2)sc1C(=O)N1CCC(CC(=O)NC2CCCCC2)CC1 returned mHTT-CaM PPI inh 24 and Pf apPOL inh -6.
`CCCCOc1ccc(Nc2cc(C)nc3ccc(OC)cc23)cc1` gave mHTT-CaM PPI inh 61* and Pf apPOL inh -10.
For Cc1ccnc(NC(c2ccccc2C)c2ccc3cccnc3c2O)c1 (stereo unspecified) the results were mHTT-CaM PPI inh 99* and Pf apPOL inh -11.
For Cn1nc(CNC(=O)c2cccc(Cl)c2)c2ccccc21 the results were mHTT-CaM PPI inh 7 and Pf apPOL inh -2.
CCOc1ccc(OCCCn2cnc3ccccc3c2=O)cc1 was read as mHTT-CaM PPI inh 8 and Pf apPOL inh -7.
For COc1ccc(C=C2Oc3c(ccc4c3CN(Cc3ccco3)CO4)C2=O)c(OC)c1 the results were mHTT-CaM PPI inh 68* and Pf apPOL inh -17.
For COc1cc(O)c(C(CCN2CCCC2)c2ccc(N(C)C)cc2)c(OC)c1 (stereo unspecified) the results were mHTT-CaM PPI inh 60* and Pf apPOL inh -4.
Screening N#Cc1cc2c(N)c(C(=O)Nc3ccccc3Oc3ccccc3)sc2nc1N returned mHTT-CaM PPI inh 81* and Pf apPOL inh -1.
For CS(=O)(=O)c1ccc(N2CC(c3nnc(NC(=O)c4cccs4)o3)CC2=O)cc1 (stereo unspecified) the results were mHTT-CaM PPI inh 53* and Pf apPOL inh 0.
CC(=O)Nc1nonc1N1C(=N)S/C(=C\c2ccc(-c3ccc(F)c(Cl)c3)o2)C1=O was read as mHTT-CaM PPI inh 26 and Pf apPOL inh 1.
COc1ccc(-n2nc3c(c2NC(=O)COc2ccc(Cl)cc2)CSC3)cc1 was read as mHTT-CaM PPI inh -4 and Pf apPOL inh -5.
Screening COc1cccc(C2=CC(c3ccccc3F)n3nnnc3N2)c1 (stereo unspecified) returned mHTT-CaM PPI inh -10 and Pf apPOL inh -5.
Screening CCc1ccc(S(=O)(=O)Nc2ccccc2OC)cc1 returned mHTT-CaM PPI inh -25 and Pf apPOL inh 2.
Screening O=C(c1ccccc1)c1ccc(N2CCN(C(=O)c3ccccc3F)CC2)c(F)c1 returned mHTT-CaM PPI inh -4 and Pf apPOL inh 4.
For CCN(Cc1cc(-c2ccc(C)c(C)c2)on1)C(=O)c1ccc(C)cc1 the results were mHTT-CaM PPI inh 5 and Pf apPOL inh 2.
`Cc1ccc(/C=C/C2=NC(=C\c3ccc([N+](=O)[O-])cc3)/C(=O)O2)cc1` gave mHTT-CaM PPI inh 9 and Pf apPOL inh -3.
`CCCCNC(=O)C1CC(=O)N(CCc2ccccc2)C1` (stereo unspecified) gave mHTT-CaM PPI inh -4 and Pf apPOL inh -1.
For CC1(C)Nc2ccccc2-c2c1ssc2=Nc1cccc(Cl)c1 the results were mHTT-CaM PPI inh 69*.
For CCCCN1CCc2nc(Nc3ccc(OC)cc3)ncc2C1 the results were mHTT-CaM PPI inh 52* and Pf apPOL inh -4.
`COc1ccc(N2C(=O)CCC(C(=O)Nc3cc(OC)ccc3OC)C2c2ccc(F)cc2)cc1` (stereo unspecified) gave mHTT-CaM PPI inh 38 and Pf apPOL inh -2.
`COc1ccc(C2CC(c3ccc(Cl)cc3Cl)Nc3nc(N)nn32)cc1` (stereo unspecified) gave mHTT-CaM PPI inh 42 and Pf apPOL inh -4.
For Cc1ccnc(N2CCC(C(=O)NCc3ccc(C)o3)CC2)n1 the results were mHTT-CaM PPI inh -16 and Pf apPOL inh -6.
COc1cc(-c2nc3ccccn3c2N=Cc2ccc(F)cc2)ccc1O was read as mHTT-CaM PPI inh 79* and Pf apPOL inh -5.

Screening results as filed in PubChem BioAssay.
